# Screening results (PubChem)
# uPA generation – blocks generation of uPA at the cell surface; 330,000 tested, 0.31% active; Potency, µM (highest dose often 38.3 µM), for inactives: top-dose activity change, negative = inhibition, most hits filed as inhibitors; AID 540303; cell surface uPA generation assay, qHTS; active = well fitted inhibition curve with a large enough effect; inconclusive = small, poorly fitted or top-dose-only effect; inactive = no such curve, though single readings can be large or run the other way; tested in mouse RAW 264.7 cells; note: potency is the fitted concentration of half-maximal effect; % is set by controls: 0 for no effect and ±100 for the full control effect; nearly all actives have a fitted effect of over 55% in size
# SW480 rerep – inducers of DNA re-replication in SW480 colon cancer cells. SW480 DNA re-replication, Hoechst DNA content imaging, 48 h. Potency, µM (top dose mostly 46.1 µM), for the others: at the highest dose re-replication activation, actives largely listed as activators. 340,000 tested, 1.8% active. AID 624297; note: potency is the fitted concentration of half-maximal effect; % of control where 0% means no effect; nearly all actives have a fitted effect of over 55% in size
#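 Image-based DNA-content assay: after two days of treatment, nuclei were labelled with the DNA dye Hoechst and imaged, and hits were compounds raising the count of nuclei showing high fluorescence intensity.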
# Giardia kill – kills Giardia lamblia | AID 540267 | activity change, % at 7.66 µM, hits read low | Giardia lamblia trophozoite viability | 340,000 tested, 0.15% active; in the data active = activity change below about -80%; inconclusive = between about -30% and that limit;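 note: parasites exposed to compound for two days anaerobically before the ATP read; % is set by controls: 0 for no effect and ±100 for the full control effect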
#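 Compounds were tested on trophozoites seeded at 100 cells/well and held 48 hrs at 37 deg C anaerobically. An ATP-based luminescent kit measured the remaining live cells.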
# MCF10A rereplic – inducers of DNA re-replication in MCF 10A breast cells. MCF 10A DNA re-replication, Hoechst nuclear intensity, 48 h. Potency, µM (highest dose often 46.1 µM), without a hit: at the highest dose activity, positive = re-replication, actives largely listed as activators. 350,000 tested, 2.9% active. AID 624296; note: potency is the fitted concentration of half-maximal effect; % of control where 0% means no effect; nearly all actives have a fitted effect of over 50% in size
# Active calls of the source: *; ? = inconclusive; . = no result given. An excerpt weighted towards active compounds, which were near 4.3% of everything screened. Unless noted, calls come from the whole dose curve; as a rule, active = well fitted activation curve with a large enough effect; inconclusive = small, poorly fitted or top-dose-only effect; inactive = no such curve, though single readings can be large or run the other way.
SMILES,uPA generation,SW480 rerep,Giardia kill,MCF10A rereplic
CC1(C)N=C(N)N=C(N)N1c1ccc(Oc2ccc(Cl)cc2)c(Cl)c1,-18.8%,0.3%,-10.6,73.8%
COc1ccc(OC)c(NC(=O)CSc2nc(=O)n(CCN3CCOCC3)c3c2CCCC3)c1,5.3%,-88.1%,-3.5,5.6%
COc1cc(/C=C2\C(=O)N(c3ccccc3)N=C2C)ccc1Oc1ccc([N+](=O)[O-])cc1[N+](=O)[O-],-6.9%,-118.3%,-14.3,9.2µM*
CC(Oc1ccc(F)cc1F)C(=O)NNC(=S)NCC1CCCO1 (configuration not stated),3.7%,-4.6%,-4.4,-0.1%
CC[C@H](C)[C@H]1CNC(=S)N1CC1CCN(CCCC2CCCC2)CC1,-12.7%,1.5%,-16.6,-20.0%
COc1ccc(N2CCN(c3cc(C)c4ccc(C)cc4n3)CC2)cc1,0.9%,6.1%,3.0,20.6µM*
COC(=O)C(Cc1ccccc1)NS(=O)(=O)c1cc(Br)ccc1Br (configuration not stated),.,.,-27.6,.
Cc1ccc(S(=O)(=O)Nc2cc3c4c(c2)CCC(=O)N4CCC3)cc1,-3.2%,-74.9%,-4.6,9.2µM*
Cc1cc(C)c2nc(N3C(=O)C(O)=C(C(=O)c4ccco4)C3c3cccc(O)c3)sc2c1 (configuration not stated),-4.2%,1.3%,-8.2,20.6µM*
O=[N+]([O-])c1cc(-c2ncccn2)c([N+](=O)[O-])s1,?,20.6µM*,8.8,7.31µM*
CCCCCCSc1cccc(-c2nc3ccccn3c2NCc2ccccc2)c1,-11.4%,?,-11.8,20.6µM*
C/C=C1\COC(C(=O)NC)(C(F)(F)F)C=C1C=C1CCCCC1 (configuration not stated),.,.,5.7,.
CCOC(=O)c1c(C)[nH]c(C(=O)CSc2nnc(-c3cccs3)n2Cc2ccccc2)c1C,0.3%,?,11.0,?
C=C(C)C(=O)Oc1ccc(N=Nc2ccc(C)cc2)ccc1=O,-2.5%,?,-6.4,16.4µM*
CC(=O)C1=C(C)NC(SCC(=O)c2ccc(Cl)c(Cl)c2)=C(C#N)C1c1ccco1 (configuration not stated),9.4%,11.6µM*,-7.1,2.0%
CCNC(=S)N1CCC(C(=O)c2ccc(Cl)cc2)CC1,-7.1%,-46.4%,-10.3,12.1%
CC(C)NS(=O)(=O)c1ccc(OCC(=O)Nc2ccc(F)cc2)cc1,2.9%,-2.8%,9.1,-1.9%
CCOC(=O)c1cc(-c2ccccc2)n(CCC(=O)N2CCN(c3ccccc3OC)CC2)c1C,-7.2%,6.9%,-10.3,?
CCc1ccc(-n2nc3cc(C)c(N)cc3n2)cc1,6.3%,?,-10.8,?
CCC(=O)OCC(=O)c1c(N)n(Cc2ccccc2)c(=O)n(C)c1=O,5.1%,1.0%,-2.3,-3.4%
Cn1c([N+](=O)[O-])cnc1COC(N)=O,13.9%,-23.5%,-90.1*,0.9%
Cn1ccnc1Sc1cc(NCCCO)c([N+](=O)[O-])c2nonc12,-7.2%,8.1%,-9.9,18.4µM*
Brc1cc(Br)c2ncnc(N3CCCCC3)c2c1,-2.7%,?,6.0,5.8µM*
C/C=C(\C)C(=O)OC1[C@H](OC(C)=O)C2(CO)C(CC1(C)C)C1=CCC3C4(C)CCC(O[C@@H]5O[C@H](C(=O)O)[C@@H](O[C@@H]6O[C@H](CO)[C@@H](O)[C@H](O)[C@H]6O)[C@H](O)[C@H]5O[C@H]5O[C@H](CO)[C@@H](O)[C@H](O)[C@H]5O)[C@](C)(CO)C4CCC3(C)[C@]1(C)C[C@H]2O (some centres not stated),?,2.4%,-22.1,6.51µM*
O=C(O)/C=C/C(=O)Nc1ccc(Oc2ccccc2)cc1,3.3%,-4.3%,-20.3,-36.6%
SMILES,uPA generation,SW480 rerep,Giardia kill,MCF10A rereplic
CC(C)CC1=C/C(=C/c2ccc(-c3ccccc3)o2)C(=O)O1,2.8%,1.7%,-10.3,25.9µM*
CCc1ccc(NC(=O)CC2C(=O)N(c3ccc(Cl)cc3)C(=O)N2C2CCCC2)cc1 (configuration not stated),.,.,-0.3,.
Fc1ccc(-c2ncc3ccccn23)cc1,-5.4%,1.5%,-7.7,1.0%
COc1cccc(-c2cc(=O)c3cc(NC(=O)c4ccccc4)ccc3[nH]2)c1,?,2.91µM*,-28.9,5.8µM*
CCn1nc(NC(=O)Cc2ccc(OC)cc2)c2cc3cccc(C)c3nc21,1.3%,?,6.3,4.11µM*
Cc1cc(N2CCN(C)CC2)nc2ccc(NC(=S)N3CCCCC3)cc12,4.1%,?,2.2,18.4µM*
Cc1ccc(C)c(NC(=S)NC(NC(=O)/C=C/c2ccccc2)C(Cl)(Cl)Cl)c1 (configuration not stated),-10.7%,?,-0.9,2.91µM*
CC1(C)SC(=S)N(/N=C/c2cccnc2)C1N(O)C(=O)NC1CCCCC1 (configuration not stated),-0.4%,-10.4%,0.0,-2.0%
Cc1ccc(S(=O)(=O)N(C(=O)c2ccncc2)c2ccc(OC(=O)c3ccncc3)c3ccccc23)c(C)c1,-12.0%,?,11.2,?
